{"source": "PubChem BioAssay (NCATS)", "note": "Results filed as inconclusive are left out. Activity calls are given as the source filed them. Calls come from the whole dose curve; as a rule, active = well fitted inhibition curve with a large enough effect; inconclusive = small, poorly fitted or top-dose-only effect; inactive = flat fitted curve, though single readings scatter. % is set by controls: 0 for no effect and ±100 for the full control effect."}
{"tested_on": "CRL-7250", "experiment": "Cytotoxic Profiling of Annotated Libraries Using Quantitative High-Throughput Screening (AID 1296008); note: nearly all actives have a fitted effect of over 60% in size", "conditions": "Five cell lines viability, CellTiter-Glo ATP luminescence, 48-72 h; max response: active compounds read low", "summary_of_the_method": "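Cytotoxicity was measured as CellTiter-Glo ATP luminescence, read after 10 min at room temperature. Compound treatment of the cells lasted 48 or 72 hr at 37 degrees Celsius in a qHTS format.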"}
{"smiles": "CC[C@@H]1[C@H]2CCCCN3C(=O)C[C@H]([C@@H]4[C@H]1OC(=O)[C@H]4C)[C@@H]23", "max response": "-4.41% (inactive)"}
{"smiles": "Oc1ccc2c(-c3c(-c4ccccn4)nn4c3CCC4)ccnc2c1", "max response": "-1.66% (inactive)"}
{"smiles": "CC1(C)CCCC2(C)c3c4c(c(=O)oc(=O)c3=CCC12)=CCC1C(C)(C)CCCC41C", "note": "(configuration not stated)", "max response": "-2.61% (inactive)"}
{"smiles": "C[C@H]1[C@H](C)CC[C@]2(C(=O)O)CC[C@]3(C(=O)O)C(=CCC4[C@@]5(C)CC[C@H](O[C@@H]6O[C@@H](C)[C@H](O)[C@@H](O)[C@H]6O)C(C)(C)C5CC[C@]43C)[C@H]12", "note": "(some centres not stated)", "outcome": "inactive"}
{"smiles": "CCC(C)C(=O)O[C@H]1C[C@](C)(O)[C@]23OC(C)(C)[C@H](C[C@H](OC(=O)c4ccccc4)[C@]2(COC(C)=O)[C@H]1OC(=O)C(C)CC)[C@H]3OC(C)=O", "note": "(some centres not stated)", "max response": "-7.32% (inactive)"}
{"smiles": "CC(C)=C1CC2C(CCC2(C)O)C(C)(O)CC1=O", "note": "(configuration not stated)", "outcome": "inactive"}
{"smiles": "CC(=O)c1[nH]cc(CCC(=O)O)c1CC(=O)O", "outcome": "inactive"}
{"smiles": "CC(=O)O[C@@H]1[C@@H](O)[C@H](C)O[C@@H](O[C@H]2[C@@H]3C=CO[C@@H](O[C@@H]4O[C@H](CO)[C@@H](O)[C@H](O)[C@H]4OC(C)=O)[C@@H]3[C@@]3(CO)O[C@@H]23)[C@@H]1OC(=O)/C=C/c1ccc(O)cc1", "max response": "0.704% (inactive)"}
{"smiles": "CC(=O)OC1C(O)C(C)(O)C(/C=C/C(=O)O)C2(C)CCCC(C)(C)C12", "note": "(configuration not stated)", "max response": "4.11% (inactive)"}
{"smiles": "C=C(CO)C(=O)O[C@H]1C[C@@]23O[C@@H]2CC/C(=C/[C@H]2OC(=O)C(=C)[C@H]12)CO[C@H]3O", "outcome": "inactive"}
{"smiles": "CC(C)C1CCC(CO)=CC1/C=C(\\CO)C(=O)OCC1(O)CCC(C(C)C)C2C=C(C(=O)O)COC(=O)C21", "note": "(configuration not stated)", "outcome": "inactive"}
{"smiles": "O=C(/C=C/c1ccc(O)cc1)OC[C@@]1(O)C=C[C@@H]2C(C(=O)O)=CO[C@@H](O[C@@H]3O[C@H](CO)[C@@H](O)[C@H](O)[C@H]3O)[C@@H]21", "max response": "-3.16% (inactive)"}
{"smiles": "C=C1C(=O)O[C@@H]2/C=C(\\C)CC/C=C(\\C(=O)O[C@@H]3O[C@H](CO)[C@@H](O)[C@H](O)[C@H]3O)CC[C@@H]12", "max response": "4.73% (inactive)"}
{"smiles": "C=C[C@H]1[C@H](O[C@@H]2O[C@H](CO)[C@@H](O)[C@H](OC(=O)/C=C/c3ccc(O)c(OC)c3)[C@H]2O)OC=C2C(=O)OCC[C@]21O", "max response": "-3.95% (inactive)"}
{"smiles": "C[C@@H]1O[C@@H](O[C@H]2[C@H](OC(=O)[C@]34CCC(C)(C)C[C@H]3C3=CCC5[C@@]6(C)CC[C@H](O[C@@H]7O[C@H](CO[C@@H]8OC[C@H](O)[C@H](O)[C@H]8O)[C@@H](O)[C@H](O)[C@H]7O)C(C)(C)C6CC[C@@]5(C)[C@]3(C)C[C@H]4O)OC[C@@H](O)[C@@H]2O)[C@H](O)[C@H](O[C@@H]2OC[C@](O)(CO)[C@H]2O)[C@H]1O[C@@H]1OC[C@H](O)[C@H](O[C@@H]2OC[C@@H](O)[C@H](O)[C@H]2O)[C@H]1O", "note": "(some centres not stated)", "outcome": "inactive"}
{"smiles": "C=CCc1ccc(O[C@@H]2O[C@H](CO)[C@@H](O)[C@H](O)[C@H]2O)c(O[C@@H]2O[C@H](CO)[C@@H](O)[C@H](O)[C@H]2O)c1", "max response": "-3.11% (inactive)"}
{"smiles": "C=C1CC2C(C)(CCC(=O)O)C(C(C)(C)O)CCC2(C)C2(C(=O)OC)C(=O)C(C)(O)C(=O)C12C", "note": "(configuration not stated)", "max response": "-12.5% (inactive)"}
{"smiles": "CC[C@H](C)[C@H](NC(=O)[C@H](Cc1ccc(O)cc1)NC(=O)[C@@H](N)C(C)C)C(=O)N[C@@H](Cc1cnc[nH]1)C(=O)N1CCC[C@H]1C(=O)N[C@@H](Cc1ccccc1)C(=O)O", "outcome": "inactive"}
{"smiles": "CC(=O)O[C@@H](C[C@@H]1C=C(C)C(=O)O1)[C@H](C)[C@H]1CCC2[C@@]3(C)CC[C@H](O[C@@H]4O[C@H](CO)[C@@H](O)[C@H](O)[C@H]4O[C@@H]4O[C@@H](C)[C@H](O)[C@@H](O)[C@H]4O)C(C)(C)C3CC[C@@]2(C)[C@@]12COC(=O)C2", "note": "(some centres not stated)", "outcome": "inactive"}
{"smiles": "C/C=C1\\[C@H](O[C@@H]2O[C@H](CO)[C@@H](O)[C@H](O)[C@H]2O)OC=C(C(=O)OCCc2ccc(O)cc2)[C@H]1CC(=O)OCCc1ccc(O)cc1", "max response": "0.139% (inactive)"}
{"smiles": "C=C1CC/C=C(/CO)C(=O)C[C@@H]2[C@@H]1C[C@@]2(C)COC(C)=O", "outcome": "inactive"}
{"smiles": "C=C1CC[C@@H]2[C@](C)(CO)[C@H](O[C@@H]3O[C@H](CO)[C@@H](O)[C@H](O)[C@H]3O)CC[C@@]2(C)[C@@H]1C/C=C1/C(=O)OC[C@H]1O", "max response": "-3.97% (inactive)"}
